The campaign covered roughly 330,000 compounds. About 4,400 (1.3%) were called active. The list comes from a sample in which actives are over-represented; it also holds similar structures and randomly drawn compounds. Values without a mark were called inactive.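 Rule for the calls: active = growth inhibition of the mutant yeast at or above 50%; inactive = the rest.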

This test is described as follows: growth inhibition of tim23-1 ts yeast – luminescence, uHTS, primary screen (AID 463212).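 Note: temperature-sensitive mutant grown at 25 °C; plate controls were DMSO-treated mutant yeast for no effect and medium wells lacking yeast for full effect.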 The note with it: S. cerevisiae tim23-1 growth, BacTiter-Glo luminescence, 24 h; at 20 µM; hits give high values.
A word on the inhibition: it is the change of the read-out against control, counted positive when it falls. Take `Cc1ccc(NC(=O)Cn2c(=O)n(CCC(=O)NC3CCN(Cc4ccccc4)CC3)c(=O)c3ccccc32)cc1`: the inhibition is -1.05%.
Consider `c1ccc(-c2csc(N3CCc4ccccc4C3)n2)cc1`, for which the inhibition was 14.4%.
The figure for `Cc1cccc(OP(=O)(Nc2c(C)n(C)n(-c3ccccc3)c2=O)Oc2cccc(C)c2)c1` is 20.4%; for `CSc1nccc(NC(=O)c2ccc(C(C)(C)C)cc2)n1` it is 42.9%; for `CC1(C)C2CCC1(C)C(OC(=O)c1ccc(O)cc1)C2` (stereo unspecified) it is 70% (active).
On to `Cc1c(NC(=O)c2cc(-c3ccc(Cl)s3)nc3ccccc23)c(=O)n(-c2ccccc2)n1C`, for which the inhibition was 25.7%.
In the case of `CCOC(=O)C1=C(C)N=c2s/c(=C\C(=O)OC)c(=O)n2C1c1ccc(OC)cc1` (stereo unspecified) it was 52.3% (active); in that of `Cc1csc(NC(=O)c2ccc(C)s2)n1`, 17%; in that of `CN(CC(=O)Nc1ccccc1C(F)(F)F)C(=O)Cc1ccccc1F`, 14.9%.
In the case of `COc1ccc2ccccc2c1CNc1nnnn1C` it was -0.932%.
In the case of `COc1ccc2c(c1)C(=C(C#N)C#N)C(=O)N2CCc1ccccc1` it was 70.8% (active); in that of `CCOC(=O)N/N=C/c1cccnc1`, 4.17%; in that of `CN1CCN(C(=O)c2ccc(-c3ccc(Br)cc3)o2)CC1`, 4.87%.
Take `O=C(c1ccncc1)N1CCN(S(=O)(=O)c2cccc([N+](=O)[O-])c2)CC1`: the inhibition was 3.41%.
In the case of `COc1ccc(C(=O)NC(=S)NC2CCCCC2)cc1` it was 63.3% (active).
In the case of `COc1ccc(/C(O)=C2/C(=O)C(=O)N(CC3CCCO3)C2c2ccc(OC)c(OC)c2)cc1` (stereo unspecified) it was -1.19%; in that of `NC(=S)c1ccc(C(N)=S)o1`, -0.65%; in that of `Cc1nn(CC(=O)N2CCCCC2)c(=O)c2nn(-c3ccccc3)c(C)c12`, 5.69%.
On to `O=C1CSC(=S)N1c1ccc(Cl)c(Cl)c1`, for which the inhibition is 53.7% (active).
The figure for `CCOC(=O)Cc1ncccc1C(=O)Nc1ccc(OC)cc1` is -4.31%; for `O=C(CCS(=O)(=O)Cc1ccccc1F)NCCCN1CCCCC1` it is -8.7%; for `CCC[C@H]1CCCC/C=C\CCCC(=O)OCCN1C(=O)OC(C)(C)C` it is 9.84%.
The figure for `CC(C)(C)c1ccc(C(=O)N2CCC(C(=O)N3CCCCC3)CC2)cc1` is 13.5%; for `CC(=O)Nc1ccc(S(=O)(=O)N2CCN(C(=O)c3ccccc3F)CC2)cc1` it is 3.67%; for `O=C(COC(=O)c1cc[n+]([O-])cc1)Nc1ccc(Cl)c(C(F)(F)F)c1` it is 5.05%.
The figure for `O=c1c(-c2ccc3c(c2)OCCO3)c(C(F)(F)F)oc2cc(O)cc(O)c12` is 58.2% (active).
Turning to `CC1(C)COC(c2cccn2Cc2ccccc2Cl)=N1`, the inhibition is 2.43%.
The figure for `O=C(NC(=S)Nc1ccccc1N1CCCCC1)c1ccc(F)cc1` is 32.5%; for `COc1cccc(C(=O)Nc2nc3ccc(S(C)(=O)=O)cc3s2)c1` it is 23.6%; for `COc1ccc(C(=O)Nc2ccccc2C(=O)N/N=C/c2ccccc2OC)cc1` it is 78.3% (active).
In the case of `O=C(NCC(=O)N(CC1CCCO1)C(C(=O)NC1CCCCC1)c1ccccc1)c1ccco1` (stereo unspecified) it was 14.7%.
The figure for `Cc1ccc(NNC(=O)c2c(F)cccc2Cl)cc1Cl` is 44.2%; for `COc1cc(/C=C/C(=O)OCC(=O)NCCCc2ccccc2)ccc1O` it is 16.5%; for `COC(=O)c1c(NC(=O)C2CC(C)=C(C)CC2C(=O)O)sc2c1CCCCC2` (stereo unspecified) it is 27.7%.
As to `Oc1c(Cl)cc(Cl)c(Cl)c1Cc1c(O)c(Cl)cc(Cl)c1Cl`, the inhibition was 94.9% (active).
Consider `O=C(c1ccco1)N1CCN(C(=O)c2cc(-c3ccccc3F)no2)CC1`, for which the inhibition was 19.6%.
The figure for `CCOc1cc(-c2nc3cc(C)ccn3c2NCC2CCCO2)ccc1O` (stereo unspecified) is 18.9%; for `O=C1Cc2ccccc2Sc2ccc(Cl)cc21` it is 28.6%.
Take `COc1ccc(C(=O)NCC(=O)N/N=C/c2ccc([N+](=O)[O-])o2)cc1OC`: the inhibition is 87.3% (active).
The figure for `C=CCn1c(=O)c(C(=O)Nc2ncccc2O)c(O)c2ccccc21` is 33.8%; for `CCOc1ccc(C(CC(=O)O)NC(=O)Cc2ccccc2)cc1OC` (stereo unspecified) it is -3.51%; for `CC(=O)O[C@H]1c2ccccc2-c2ccccc2[C@@H]1OC(C)=O` it is 21.8%.
On to `Cc1cccc(NC(=S)Nc2ccc(Cl)c(Cl)c2)c1`, for which the inhibition was 60.8% (active).
In the case of `Cc1c(Cl)cccc1NC(=O)CSc1ccc(-c2cccnc2)nn1` it was 2.22%.
In the case of `O=C(CN1CCC(NC(=O)C2CC2)CC1)Nc1ccccc1[N+](=O)[O-]` it was 8.81%; in that of `CC(=O)c1ccc(NC(=O)C2CCCN2S(=O)(=O)c2cccs2)cc1` (stereo unspecified), 14.8%; in that of `CCC(=O)Nc1sc(C(=O)Nc2ccccc2)c(C)c1C(=O)OC`, 32%.
Turning to `Oc1c(Cl)cc(Cl)cc1/C=N/c1ncn[nH]1`, the inhibition was 31.4%.
In the case of `CC(=O)Nc1ccc(Oc2ccc3c(c2)C(=O)NC3=O)cc1` it was -0.541%; in that of `CC[N+](C)(CC)CCC[n+]1c(-c2ccccc2)c2cc(N)ccc2c2ccc(N)cc21`, -96.2%.
For `Cc1cc(C)c(-c2c(O)c3ccccc3n(C)c2=O)c(C)c1`, the inhibition is 4.89%.
Regarding `O=C(Nc1ccc(N2CCOCC2)nc1)c1c(F)cccc1F`, the inhibition is -3.3%.
Regarding `CC(C)(C)NC(=O)CSc1nnc(NC(=O)CCc2ccccc2)s1`, the inhibition is 8.92%.
Consider `Cc1nn(Cc2ccc(Cl)c(Cl)c2)c(C)c1NC(=O)c1cc(C2CC2)on1`, for which the inhibition is 56.6% (active).
On to `CCOC(=O)CSc1nnc(CNC(=O)Cc2ccccc2)n1-c1ccccc1OC`, for which the inhibition is 7.97%.
As for `O=C(N/N=C\c1cccc(Br)c1)c1ccccc1-n1cccc1`, the inhibition is 53.7% (active).
